According to PubChem BioAssay (NCI):
This is part of a sample that, as a whole, favours compounds with a hit. Of some 83,000 tested, about 20% had one in any assay.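 Results are percent growth after 48 hours of single-concentration exposure. 100 means growth as in untreated cells, lower positive values show inhibition; negative values down to -100 show cell death.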 Unmarked numbers belong to inactive results. The source made the active and inactive calls. Rule for the calls: active = growth percent below 10; inactive = the rest.

Columns and labels:
Test in all cases: NCI-60 one-dose screen, 48 h (100 = growth as untreated, 0 = no growth, -100 = all killed)
SK-MEL-2 melanoma = details: 10 µM unless noted
EKVX NSCLC = details: 10 µM
SN12C renal = details: 10 µM unless noted
UO-31 renal = details: 10 µM unless noted
TK-10 renal = details: 10 µM unless noted
ACHN renal = details: 10 µM unless noted
CAKI-1 renal = details: 10 µM unless noted
A498 renal = details: 10 µM unless noted
CCRF-CEM leukemia = details: 10 µM
MOLT-4 leukemia = details: 10 µM unless noted

Row | Structure (SMILES) | growth (SK-MEL-2 melanoma) | growth (EKVX NSCLC) | growth (SN12C renal) | growth (UO-31 renal) | growth (TK-10 renal) | growth (ACHN renal) | growth (CAKI-1 renal) | growth (A498 renal) | growth (CCRF-CEM leukemia) | growth (MOLT-4 leukemia)
1 | COC1(OC)N=C(N)C2(C#N)C3(C(=O)Nc4ccccc43)C12C#N (configuration not stated) | 83.5% | 77.4% | 93.8% | 52.9% | 98% | 67.3% | 21.3% | -9.49% (active) | 77.8% | 
2 | Cc1c(O)c(N=Nc2ccc(C(=O)O)c(O)c2)c2ccccc2c1O | 92.7% | 66.4% | 96.3% | 74.3% | 116% | 97.6% | 84.5% | 86.3% | 112% | 
3 | N=C(N)c1ccc(-c2ccc(-c3ccc(Cl)cc3)s2)s1 | -29.6% (active) | -70.7% (active) | -50% (active) | -87.5% (active) | -55.3% (active) | -97% (active) | -11.6% (active) | 50.9% | -70.8% (active) | -59.6% (active)
4 | COc1cc2c(cc1OC)C(Cc1cc(OC)c(OC)cc1[N+](=O)[O-])=NCC2 | 92.9% | 92.8% | 77.9% | 66.9% | 73.4% | 85.2% | 87.9% | 56.4% | 88.3% | 92.4%
5 | N=c1c2c(=O)n3c(nc2nc2sc4ccc(Cl)cc4n12)-c1ccccc1Sc1ccccc1-3 | 7.77% (active) | 9.46% (active) | 21.4% | -5.37% (active) | 47% | 14.7% | 6.62% (active) | 47.1% | 12.5% | 
6 | COc1cc(-c2c3c(cn2CCN2CCCCC2)-c2oncc2CC3)cc(OC)c1OC | 106% | 102% | 101% | 80.2% | 100% | 89.7% | 87% | 90.9% | 103% | 
7 | CC([C@H]1CCC2C3CCC4C[C@@H](N)CC[C@]4(C)C3CC[C@@]21C)N(C)C (some centres not stated) | 91.7% | 69.4% | 75.8% | -4.26% (active) | 109% | 78.1% | 48.8% | 89.4% | 42.3% | 38.6%
8 | COc1ccccc1Cn1cc2c(c1)-c1oncc1CC2 | 35.6% | 20.8% | 39% | 31.6% | 65.6% | 55.5% | 9.72% (active) | 29.2% | 17.6% | 
9 | CCN(CC)c1ccc2nc3ccc(N=Nc4ccc(O)cc4)cc3[n+](-c3ccccc3)c2c1 | 76.8% | 77.6% | 75.5% | 48.5% | 66.6% | 60.2% | 90.5% | 75% | 12.8% | 18.1%
10 | COc1cc2ncnc(-n3ncc4cc(NC(=O)Nc5ccc(Cl)c(Cl)c5)ccc43)c2cc1OC | -26.6% (active) | -16.1% (active) | 3.99% (active) | -17.2% (active) | -14.1% (active) | -61.6% (active) | 8.96% (active) | -22.7% (active) | 22.3% | 9.19% (active)
11 | CCS(=O)(=O)N[C@@H]1O[C@H](COC(C)=O)C(OC(C)=O)[C@H](OC(C)=O)C1OC(C)=O (some centres not stated) | 106% | 99.1% | 112% | 94.6% | 97.4% | 101% | 94.8% |  |  | 
12 | COc1cc(N)c2nccc(C)c2c1OC | 103% | 92.7% | 98.8% | 164% | 116% | 110% | 98.4% | 93.5% | 101% | 
13 | CC1(c2ccc(Br)cc2)NC(=O)NC1=O (configuration not stated) | 122% | 109% | 100% | 94.9% | 106% | 104% | 97.8% | 99.5% |  | 
14 | Brc1c(-c2ccncc2)nc2n1CCS2 | 92.7% | 110% | 91.7% | 94.5% | 97.5% | 87.7% | 90.2% | 77.6% | -8.76% (active) | 87.3%
15 | Cc1c(CN(C)C)cc(C(C)C)cc1C(C)C | 107% | 106% | 96.9% | 108% | 94.9% | 112% | 103% |  |  | 
16 | Cc1ncc(C(=O)Nc2ccc(CN3CCN(C)CC3)c(C(F)(F)F)c2)cc1C#Cc1c(N)ncc2ccccc12 | -76.9% (active) | -89.5% (active) | -99.1% (active) | -99.1% (active) | -99.4% (active) | -100% (active) | 2.22% (active) | -98% (active) | -48.3% (active) | -67.6% (active)
17 | CCCCCSc1ccc2nc(NC(=O)OCC)sc2c1 | 45.5% | 30.3% | 52.5% | 38.3% | 49.7% | 39.7% | 27.6% | -0.27% (active) | 12.4% | 26.5%
18 | Cc1ccc(OCCn2ccc(=O)n(CCOc3ccc(Cl)cc3C(=O)c3cc(C)cc(C)c3)c2=O)cc1 | 41.2% | 47% | 62% | 41.8% | 61.7% | 60.6% | 47.6% | 33.7% | 25.7% | 19.2%
19 | COC(=O)c1ccc2[nH]c(O)c(C(=Nc3ccc(N(C)C(=O)CN4CCN(C)CC4)cc3)c3ccc(C)cc3)c2c1 | -31.6% (active) | 23% | 9.81% (active) | -81.2% (active) | -82.7% (active) | -61.1% (active) | -41.6% (active) | -73.8% (active) | 1.57% (active) | -24.6% (active)
20 | COc1ccc(C(=O)CN2C(=O)NC(c3ccccc3)(c3ccccc3)C2=O)cc1 | 99.6% | 98.9% | 101% | 71.2% | 117% | 104% | 93.6% | 70.5% | 94.8% | 
21 | C=CCN(C)C | 113% | 92% | 94.7% | 93.3% | 119% | 105% | 92.5% | 91.1% |  | 
22 | C/C(=N\Nc1ccc(Cl)cn1)c1ccccn1 | 28.3% | 8.35% (active) | 15.3% | -2.91% (active) | 33.6% | 2.81% (active) | 5.04% (active) | -25.2% (active) | 2.72% (active) | 2.11% (active)
23 | Clc1ccc(N/N=C(\c2ccccc2)c2ccccn2)nc1 | 36.4% | 15.2% | 15.7% | 2.2% (active) | 52.1% | 8.31% (active) | 6.96% (active) | -14.2% (active) | 1.1% (active) | 
24 | O=c1c(N=Nc2nccs2)c(-c2ccccc2)[nH]n1-c1nc(-c2ccccc2)cs1 | 22.8% | 53.1% | 35% | 36.4% | 45.6% | 35.4% | 35.6% | 28.6% | 25.5% | 
25 | O=C(O)/C(Br)=C/c1c[nH]c2ccc(Br)cc12 | 99% | 119% | 108% | 88.8% | 117% | 104% | 97.6% | 132% | -46.1% (active) | 
26 | O=C1/C(=C/c2ccc(Cl)cc2)CCC/C1=C\c1ccc(Cl)cc1 | 117% | 89.2% | 92% | 74.1% | 123% | 95% | 89.4% | 105% | 78.1% | 
27 | CC[C@@H](C)/C=C(C)/C=C/C(=O)c1c(O)c(-c2ccc(OC(=O)[C@@]34CC[C@@](C)(C(=O)O3)C4(C)C)cc2)cn(O)c1=O | 17.8% | 22.3% | 30.4% | -26.4% (active) | 44.9% | 9.64% (active) | -27% (active) | 49.8% |  | 
28 | CCOC(=O)c1c2c(cn1Cc1ccccc1)-c1oncc1CC2 | 115% | 91.3% | 76.1% | 48.7% | 77.4% | 94.1% | 82.8% | 50.5% | 96% | 100%
29 | OCC(O)C(O)CC1SCCS1 (configuration not stated) | 107% | 97.2% | 97.9% | 78% | 96.5% | 103% | 98% | 101% | 90.6% | 84.8%
